Measurements reported in PubChem BioAssay (Tox21).
Inconclusive results are not listed. Calls of active or inactive are those of the source. Unless noted, calls follow the shape of the dose curve; as a rule, active = well fitted curve in the direction sought with a large enough effect in the repeat runs; inconclusive = weak or mixed curves; inactive = no such curve, though single readings can be large; an effect the other way counts as inactive or inconclusive.

Legend:
[1] = Human pregnane X receptor (PXR) small molecule agonists, qHTS cell viability counter screen (AID 1346977); also: nearly all actives have a fitted effect of over 50% in size
Summary of the method: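 Fluorescence read-out (CellTiter-Fluor) of viability in PXR-Luc HepG2 cells, multiplexed with the luciferase agonist read. Compounds in DMSO added after 5hr plating; 24hr total exposure at 37C, 5% CO2.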

[2] = Caspase-3/7 induction in HepG2 cells by small molecules, qHTS assay (AID 1346978); also: nearly all actives have a fitted effect of over 15% in size
Summary of the method: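 Caspase-3/7 induction was measured by Caspase-Glo 3/7 luminescence (30 min, room temperature) after a 17 hr compound exposure of wild-type HepG2 cells seeded at 2,000 per well and pre-incubated 5 hr.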

[3] = Caspase-3/7 induction in CHO-K1 cells by small molecules, qHTS cell viability counter screen (AID 1346979); also: nearly all actives have a fitted effect of over 35% in size
Summary of the method: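 CHO-K1 wt, 1,500 cells/well; 5hr pre-incubation 37C/5% CO2; compound pin transfer (DMSO); 16hr exposure; CellTiter-Fluor added, 1hr, fluorescence read.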

[4] = Caspase-3/7 induction in CHO-K1 cells by small molecules, qHTS assay (AID 1346980); also: nearly all actives have a fitted effect of over 15% in size
Summary of the method: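 Luminescent Caspase-Glo 3/7 read (30min, room temperature) quantified apoptosis induction. Cells were wild-type CHO-K1, treated with compound for 17hr at 37 C and 5% CO2.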

[5] = Caspase-3/7 induction in HepG2 cells by small molecules, qHTS cell viability counter screen (AID 1346981); also: series mostly up to about 92 µM; nearly all actives have a fitted effect of over 30% in size
Summary of the method: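 Wild-type HepG2 cells, 2,000/well, settled 5 hr at 37 C, 5% CO2 before compound addition. Viability read by CellTiter-Fluor fluorescence, reagent added after 16 hr compound exposure, then 1 hr at 37C, in the same wells as the caspase read.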

[6] = biological target: Nuclear receptor subfamily 1 group I member 2 (Homo sapiens) (UniProt O75469); experiment: Human pregnane X receptor (PXR) small molecule agonists, qHTS assay (AID 1346982); also: nearly all actives have a fitted effect of over 35% in size; also: potency is read from the fitted curve at half-maximal effect
Chain of Nuclear receptor subfamily 1 group I member 2 (Homo sapiens) (O75469 whole entry, looked up): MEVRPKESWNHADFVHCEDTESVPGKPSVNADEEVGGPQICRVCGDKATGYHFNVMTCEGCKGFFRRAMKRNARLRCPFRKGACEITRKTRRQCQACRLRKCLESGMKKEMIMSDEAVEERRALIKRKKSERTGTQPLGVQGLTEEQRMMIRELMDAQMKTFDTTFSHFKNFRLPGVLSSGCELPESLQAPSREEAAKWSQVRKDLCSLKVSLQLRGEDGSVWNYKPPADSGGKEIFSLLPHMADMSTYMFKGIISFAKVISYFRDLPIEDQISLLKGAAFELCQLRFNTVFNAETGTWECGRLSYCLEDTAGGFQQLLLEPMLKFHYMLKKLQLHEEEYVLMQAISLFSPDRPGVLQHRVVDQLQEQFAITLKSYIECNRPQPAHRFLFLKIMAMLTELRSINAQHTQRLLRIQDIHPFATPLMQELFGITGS
Summary of the method: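 PXR-Luc HepG2 reporter cells (CYP3A4-driven luciferase) in 5% charcoal-stripped FBS medium, plated 5 h before compound addition, then treated 24 h at 37C. Luciferase read by ONE-Glo luminescence after 30 min at room temperature.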

[7] = biological target: Acetylcholinesterase (Homo sapiens) (UniProt P22303); experiment: Acetylcholinesterase (AChE) small molecule antagonists: colormetric cell-based qHTS assay (AID 1347395; calls by dose curve; also: nearly all actives have a fitted effect of over 30% in size)
Chain of Acetylcholinesterase (Homo sapiens) (P22303 whole entry, looked up): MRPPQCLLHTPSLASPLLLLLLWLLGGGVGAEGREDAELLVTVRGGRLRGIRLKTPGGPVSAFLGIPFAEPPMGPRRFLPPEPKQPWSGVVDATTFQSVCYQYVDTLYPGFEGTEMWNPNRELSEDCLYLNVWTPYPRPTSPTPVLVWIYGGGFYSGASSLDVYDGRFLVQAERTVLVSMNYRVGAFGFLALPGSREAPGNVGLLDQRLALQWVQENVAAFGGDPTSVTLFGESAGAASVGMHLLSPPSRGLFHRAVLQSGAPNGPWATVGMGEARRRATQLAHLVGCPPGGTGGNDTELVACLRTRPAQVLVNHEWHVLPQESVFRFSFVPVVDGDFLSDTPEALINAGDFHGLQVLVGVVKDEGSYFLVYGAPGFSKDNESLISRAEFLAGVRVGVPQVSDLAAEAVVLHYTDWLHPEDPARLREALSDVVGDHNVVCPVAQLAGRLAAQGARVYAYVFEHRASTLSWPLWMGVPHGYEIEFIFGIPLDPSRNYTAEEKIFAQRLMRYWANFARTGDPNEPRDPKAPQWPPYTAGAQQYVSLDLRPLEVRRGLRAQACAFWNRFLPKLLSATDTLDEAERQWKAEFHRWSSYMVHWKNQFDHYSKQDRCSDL
Summary of the method: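 SH-SY5Y cells; cpd 30 min 37 C; + DTNB/acetylthiocholine, 90 min 37 C; colorimetric thiocholine read; qHTS.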

[8] = biological target: Acetylcholinesterase (Homo sapiens) (UniProt P22303); experiment: Acetylcholinesterase (AChE) small molecule antagonists: enzyme-based qHTS assay (AID 1347397; calls by dose curve; also: nearly all actives have a fitted effect of over 55% in size); conditions: Potency: AChE enzyme activity inhibition; outcome: AChE enzyme activity inhibition
Summary of the method: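 Absorbance-based detection of thiocholine with DTNB served as the read-out. Recombinant human AChE was exposed to compound for 30 min at RT before a 10 min RT incubation with acetylthiocholine.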

[9] = biological target: Acetylcholinesterase (Homo sapiens) (UniProt P22303); experiment: Acetylcholinesterase (AChE) small molecule antagonists: fluorescence cell-based qHTS assay (AID 1347398; calls by dose curve; also: nearly all actives have a fitted effect of over 50% in size); conditions: Potency: AChE activity; outcome: AChE activity
Summary of the method: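 Fluorimetric cell-based assay: intact SH-SY5Y cells, 30 min compound preincubation at 37 C, acetylthiocholine substrate with thiol probe Thiolite Green, 40 min RT development, fluorescence 490/520 nm.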

[10] = biological target: Acetylcholinesterase (Homo sapiens) (UniProt P22303); experiment: Acetylcholinesterase (AChE) small molecule antagonists: enzyme-based qHTS assay with human liver microsomes (AID 1347399; calls by dose curve; also: nearly all actives have a fitted effect of over 60% in size); conditions: Potency: qHTS inhibition; outcome: qHTS inhibition
Summary of the method: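 Recombinant human AChE (50 mU/mL in the enzyme mix) and human liver microsomes (0.25 mg/mL final) were preincubated with compound and NADPH (0.25 mg/mL final) for 30 min at 37 C. Acetylthiocholine/DTNB was then added; thiocholine was read colorimetrically after 10 min at room temperature.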

[11] = biological target: Cytochrome P450 2D6 (Homo sapiens) (UniProt P10635); experiment: Cytochrome P450 Family 2 Subfamily D Member 6 (CYP2D6) small molecule antagonists: luciferase reporter qHTS assay (AID 1671196); also: nearly all actives have a fitted effect of over 50% in size; also: potency is read from the fitted curve at half-maximal effect; as to activity change, negative = inhibition: series mostly up to about 120 µM
Chain of Cytochrome P450 2D6 (Homo sapiens) (P10635 whole entry, looked up): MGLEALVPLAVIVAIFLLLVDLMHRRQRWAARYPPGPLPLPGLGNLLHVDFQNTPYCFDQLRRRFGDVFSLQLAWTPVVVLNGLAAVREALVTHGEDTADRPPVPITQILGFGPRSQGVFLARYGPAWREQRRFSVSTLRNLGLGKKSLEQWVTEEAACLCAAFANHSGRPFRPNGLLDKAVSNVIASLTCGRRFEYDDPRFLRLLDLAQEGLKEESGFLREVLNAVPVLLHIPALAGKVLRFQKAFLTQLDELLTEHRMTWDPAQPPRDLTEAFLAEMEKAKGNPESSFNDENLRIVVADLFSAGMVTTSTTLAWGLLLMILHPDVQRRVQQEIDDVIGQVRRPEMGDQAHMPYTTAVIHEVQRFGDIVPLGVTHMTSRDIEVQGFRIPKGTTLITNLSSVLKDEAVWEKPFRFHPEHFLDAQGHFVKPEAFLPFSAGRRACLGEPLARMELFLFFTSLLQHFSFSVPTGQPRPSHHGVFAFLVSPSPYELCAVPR
Summary of the method: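 Cell-free P450-Glo system: CYP2D6 with proluciferin substrate was pre-incubated with compound for 10 min, then reacted with NADPH regeneration for 1 h at room temperature. Luciferin product was detected after 20 min, and data were reported as relative luminescence units.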

[12] = biological target: Cytochrome P450 2C9 (Homo sapiens) (UniProt P11712); experiment: Cytochrome P450 Family 2 Subfamily C Member 9 (CYP2C9) small molecule antagonists: luciferase reporter qHTS assay (AID 1671198); also: series mostly up to about 120 µM; nearly all actives have a fitted effect of over 50% in size
Chain of Cytochrome P450 2C9 (Homo sapiens) (P11712 whole entry, looked up): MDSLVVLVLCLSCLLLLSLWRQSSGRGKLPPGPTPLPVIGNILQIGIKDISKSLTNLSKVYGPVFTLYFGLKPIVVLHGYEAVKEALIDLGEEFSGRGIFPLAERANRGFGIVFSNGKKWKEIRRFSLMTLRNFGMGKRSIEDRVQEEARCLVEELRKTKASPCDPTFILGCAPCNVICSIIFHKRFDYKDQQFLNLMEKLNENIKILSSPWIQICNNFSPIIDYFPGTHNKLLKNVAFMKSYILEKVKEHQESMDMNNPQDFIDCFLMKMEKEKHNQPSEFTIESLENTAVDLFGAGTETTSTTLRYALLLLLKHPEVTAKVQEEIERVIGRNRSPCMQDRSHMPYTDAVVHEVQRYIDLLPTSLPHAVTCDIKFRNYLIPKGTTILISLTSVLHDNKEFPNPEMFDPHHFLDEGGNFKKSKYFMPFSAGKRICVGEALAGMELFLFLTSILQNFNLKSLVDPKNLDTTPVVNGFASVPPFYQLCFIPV
Summary of the method: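 Enzyme-substrate mix preincubated with compound 10 min at room temperature; reaction started with NADPH regeneration solution, 1 h 37C. Luminescent luciferin product read after 20 min detection reagent.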

[13] = biological target: Cytochrome P450 1A2 (Homo sapiens) (UniProt P05177); experiment: Cytochrome P450 Family 1 Subfamily A Member 2 (CYP1A2) small molecule antagonists: luciferase reporter qHTS assay (AID 1671199); also: nearly all actives have a fitted effect of over 50% in size; also: potency is read from the fitted curve at half-maximal effect; as to activity change, negative = inhibition: series mostly up to about 120 µM
Chain of Cytochrome P450 1A2 (Homo sapiens) (P05177 whole entry, looked up): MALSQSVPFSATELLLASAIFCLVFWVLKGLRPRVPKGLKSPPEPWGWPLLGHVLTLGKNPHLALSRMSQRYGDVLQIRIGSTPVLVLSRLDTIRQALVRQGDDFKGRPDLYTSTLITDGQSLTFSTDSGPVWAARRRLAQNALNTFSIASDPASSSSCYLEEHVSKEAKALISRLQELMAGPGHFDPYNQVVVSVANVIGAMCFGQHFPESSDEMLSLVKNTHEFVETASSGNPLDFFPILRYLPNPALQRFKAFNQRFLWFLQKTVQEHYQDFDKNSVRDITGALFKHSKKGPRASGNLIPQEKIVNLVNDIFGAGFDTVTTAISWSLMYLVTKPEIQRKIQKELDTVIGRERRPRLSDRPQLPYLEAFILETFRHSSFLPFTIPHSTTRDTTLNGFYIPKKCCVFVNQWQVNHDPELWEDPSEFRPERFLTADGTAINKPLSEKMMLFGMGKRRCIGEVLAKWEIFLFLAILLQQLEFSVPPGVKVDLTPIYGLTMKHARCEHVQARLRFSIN
Summary of the method: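 P450-Glo CYP1A2 enzyme–proluciferin substrate mix with compound 10 min at room temperature, then NADPH regeneration 1 h at room temperature. Luciferin detection reagent added, luminescence read after 20 min; furafylline positive control.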

[14] = biological target: Voltage-gated inwardly rectifying potassium channel KCNH2 (Homo sapiens) (UniProt Q12809); experiment: Human Ether-a-go-go-Related Gene (hERG) channel small molecule antagonists: fluorescence cell-based qHTS assay (AID 1671200)
Chain of Voltage-gated inwardly rectifying potassium channel KCNH2 (Homo sapiens) (Q12809 whole entry, looked up): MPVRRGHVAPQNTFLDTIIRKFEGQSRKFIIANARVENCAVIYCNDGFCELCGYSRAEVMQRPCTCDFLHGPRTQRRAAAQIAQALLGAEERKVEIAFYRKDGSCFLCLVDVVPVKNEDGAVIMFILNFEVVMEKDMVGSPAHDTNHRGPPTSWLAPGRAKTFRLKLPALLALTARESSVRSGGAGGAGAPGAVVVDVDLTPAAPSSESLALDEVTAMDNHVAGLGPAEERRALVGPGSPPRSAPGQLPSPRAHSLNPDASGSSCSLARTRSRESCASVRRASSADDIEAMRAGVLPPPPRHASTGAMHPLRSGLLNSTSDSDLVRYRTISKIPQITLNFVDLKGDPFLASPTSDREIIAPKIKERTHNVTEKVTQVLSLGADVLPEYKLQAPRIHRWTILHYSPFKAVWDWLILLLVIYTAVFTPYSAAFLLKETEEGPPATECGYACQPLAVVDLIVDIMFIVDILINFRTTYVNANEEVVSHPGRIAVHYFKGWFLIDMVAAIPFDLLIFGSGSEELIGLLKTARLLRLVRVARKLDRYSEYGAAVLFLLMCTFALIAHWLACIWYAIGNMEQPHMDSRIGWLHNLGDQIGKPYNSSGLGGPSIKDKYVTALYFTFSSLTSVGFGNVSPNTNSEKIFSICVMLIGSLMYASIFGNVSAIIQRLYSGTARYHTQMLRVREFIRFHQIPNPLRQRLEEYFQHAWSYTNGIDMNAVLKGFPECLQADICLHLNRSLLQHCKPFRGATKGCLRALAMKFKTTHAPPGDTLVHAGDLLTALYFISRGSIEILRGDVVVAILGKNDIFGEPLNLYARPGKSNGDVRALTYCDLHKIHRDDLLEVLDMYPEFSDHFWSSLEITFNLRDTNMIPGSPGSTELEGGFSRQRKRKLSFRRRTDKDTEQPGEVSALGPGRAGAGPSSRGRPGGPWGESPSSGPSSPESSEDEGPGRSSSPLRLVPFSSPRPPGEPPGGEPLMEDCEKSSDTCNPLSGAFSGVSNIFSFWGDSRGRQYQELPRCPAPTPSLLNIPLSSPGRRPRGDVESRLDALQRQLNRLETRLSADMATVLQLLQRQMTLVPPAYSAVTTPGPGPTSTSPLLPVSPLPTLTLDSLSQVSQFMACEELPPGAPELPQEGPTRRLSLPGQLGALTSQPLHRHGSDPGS
Summary of the method: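 Read-out: thallium influx as a surrogate for potassium, tracked as fluorescence (480 nm ex/540 nm em) every second for 2 min after Stimulus Buffer addition in dye-loaded hERG-U2OS cells.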

[15] = biological target: Cytochrome P450 3A4 (Homo sapiens) (UniProt P08684); experiment: Cytochrome P450 Family 3 Subfamily A Member 4 (CYP3A4) small molecule antagonists: luciferase reporter qHTS assay (AID 1671201)
Chain of Cytochrome P450 3A4 (Homo sapiens) (P08684 whole entry, looked up): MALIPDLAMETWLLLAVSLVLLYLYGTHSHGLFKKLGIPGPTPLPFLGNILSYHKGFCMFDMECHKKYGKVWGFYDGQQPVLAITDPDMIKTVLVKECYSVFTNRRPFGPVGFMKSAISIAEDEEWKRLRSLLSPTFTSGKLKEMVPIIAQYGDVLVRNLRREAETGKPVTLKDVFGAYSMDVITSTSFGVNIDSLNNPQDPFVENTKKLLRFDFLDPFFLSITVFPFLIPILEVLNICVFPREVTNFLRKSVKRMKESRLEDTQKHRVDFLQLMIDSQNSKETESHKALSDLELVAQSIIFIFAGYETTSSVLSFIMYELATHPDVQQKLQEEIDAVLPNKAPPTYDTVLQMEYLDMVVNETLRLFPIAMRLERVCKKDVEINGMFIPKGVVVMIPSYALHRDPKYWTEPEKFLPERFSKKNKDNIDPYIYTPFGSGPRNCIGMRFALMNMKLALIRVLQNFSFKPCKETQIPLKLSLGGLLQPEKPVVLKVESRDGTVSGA
Summary of the method: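 Luminescent readout (RLU) proportional to CYP3A4 activity, from luciferin generated off a proluciferin substrate. Enzyme–substrate mix plus compound 10 min at room temp, NADPH regeneration 1 h, detection reagent 20 min.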

[16] = biological target: Cytochrome P450 2C19 (Homo sapiens) (UniProt P33261); experiment: Cytochrome P450 Family 2 Subfamily C Member 19 (CYP2C19) small molecule antagonists: luciferase reporter qHTS assay (AID 1671197); also: nearly all actives have a fitted effect of over 65% in size; also: potency is read from the fitted curve at half-maximal effect; as to activity change, negative = inhibition: series mostly up to about 120 µM
Chain of Cytochrome P450 2C19 (Homo sapiens) (P33261 whole entry, looked up): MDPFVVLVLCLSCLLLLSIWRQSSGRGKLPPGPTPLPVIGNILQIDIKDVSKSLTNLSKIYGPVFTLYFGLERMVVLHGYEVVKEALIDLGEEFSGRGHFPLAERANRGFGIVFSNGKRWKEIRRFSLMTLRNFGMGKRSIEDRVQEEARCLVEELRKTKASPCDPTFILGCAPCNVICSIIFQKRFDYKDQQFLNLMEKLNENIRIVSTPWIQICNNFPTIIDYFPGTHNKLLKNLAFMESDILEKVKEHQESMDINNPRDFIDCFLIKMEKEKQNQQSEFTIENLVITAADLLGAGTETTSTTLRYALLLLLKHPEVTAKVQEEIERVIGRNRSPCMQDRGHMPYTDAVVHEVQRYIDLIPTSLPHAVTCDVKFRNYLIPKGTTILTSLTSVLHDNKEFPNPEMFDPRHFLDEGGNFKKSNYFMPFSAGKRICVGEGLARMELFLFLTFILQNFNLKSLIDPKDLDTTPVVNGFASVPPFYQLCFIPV
Summary of the method: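 P450-Glo CYP2C19 screening system; proluciferin substrate; DMSO compound stocks; 10 min RT preincubation; NADPH regeneration, 1 h at 37C; luciferin detection reagent, 20 min RT; luminescence as RLU.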
% is scaled to controls: 0 for no effect and ±100 for the full control effect.

ClCCCCl
inactive: Potency [1] | outcome [2] | Potency [3] | outcome [4] | Potency [5] | Potency [6] | Potency [7] | Potency [8] | Potency [9] | Potency [10] | Potency [11] | Potency [12] | Potency [14] | Potency [15]
active: Potency [13] 23.9 µM

CCC(=O)c1ccc(Cl)cc1
inactive: Potency [1] | outcome [2] | Potency [3] | outcome [4] | Potency [5] | Potency [6] | Potency [7] | Potency [8] | Potency [9] | Potency [10] | Potency [16] | Potency [13] | Potency [14] | Potency [15]

C=CCCC#N
inactive: Potency [1] | outcome [2] | Potency [3] | outcome [4] | Potency [5] | Potency [6] | Potency [7] | Potency [8] | Potency [9] | Potency [10] | Potency [12] | Potency [14] | Potency [15]
active: Potency [11] 38.9 µM | Potency [16] 61.7 µM

NCC1(CC(=O)O)CCCCC1
inactive: Potency [1] | outcome [2] | Potency [3] | outcome [4] | Potency [5] | Potency [6] | Potency [7] | Potency [8] | Potency [10] | Potency [11] | Potency [16] | Potency [12] | Potency [13] | Potency [14] | Potency [15]

CCCC[N+](=O)[O-]
inactive: Potency [1] | outcome [2] | Potency [3] | outcome [4] | Potency [5] | Potency [6] | Potency [7] | Potency [8] | Potency [9] | Potency [10] | Potency [16] | Potency [12] | Potency [13] | Potency [14] | Potency [15]

O=C(Cl)C(Cl)Cl
inactive: Potency [1] | outcome [2] | Potency [3] | outcome [4] | Potency [5] | Potency [6] | Potency [7] | Potency [8] | Potency [9] | Potency [10] | Potency [11] | Potency [16] | Potency [12] | Potency [14] | Potency [15]

Clc1cc2c(cc1Cl)Oc1cc(Cl)c(Cl)cc1O2
inactive: activity change, negative = cytotoxicity [1] -5.16% [at 0.349 µM] | caspase activation [2] 2.22% [at 0.349 µM] | activity change, negative = cytotoxicity [3] 8.13% [at 0.349 µM] | caspase-3/7 activation [4] 0.0442% [at 0.349 µM] | activity change, negative = cytotoxicity [5] -3.38% [at 0.349 µM] | activation [6] -4.83% [at 0.349 µM] | activity, negative = inhibition [7] -1.29% [at 0.435 µM] | activity change, negative = inhibition [8] 0.681% [at 0.435 µM] | activity change, negative = inhibition [9] 4.87% [at 0.439 µM] | activity change, negative = inhibition [10] -0.563% [at 0.435 µM] | activity change, negative = inhibition [11] -1.99% [at 0.435 µM] | activity change, negative = inhibition [16] -2.53% [at 0.435 µM] | activity change, negative = inhibition [14] 4.67% [at 0.29 µM] | activity change, negative = inhibition [15] -0.782% [at 0.435 µM]

COc1cc(CC(C)N)cc(OC)c1OC (configuration not stated)
inactive: Potency [1] | outcome [2] | Potency [3] | outcome [4] | Potency [5] | Potency [6] | Potency [7] | Potency [8] | Potency [9] | Potency [10] | Potency [16] | Potency [12] | Potency [14]
active: Potency [13] 43.2 µM

CON(C)C(=O)Nc1ccc(Br)cc1
active: Potency [6] 38.6 µM | Potency [16] 35.6 µM | Potency [13] 5.64 µM
inactive: Potency [1] | outcome [2] | Potency [3] | outcome [4] | Potency [5] | Potency [7] | Potency [8] | Potency [9] | Potency [10] | Potency [11] | Potency [14] | Potency [15]
